Data as given in PubChem BioAssay AID588382 (National Center for Advancing Translational Sciences (NCATS), 2011).
Values joined by “and” are separate entries in the source; they are usually repeats but may differ in a detail not shown here. Identical values can stand only once. In all, about 1,300 compounds went through this assay and about 150 (12%) were called active. Not shown: some 30% with an inconclusive outcome. The list comes from a sample in which actives are over-represented; it also holds similar structures and randomly drawn compounds. Unmarked numbers belong to inactive results. The call rests on the fitted dose curve; in most records, active means well fitted cell-killing curve with a large enough effect; inconclusive means small, poorly fitted or top-dose-only effect, or effect the other way; inactive means flat fitted curve, though single readings scatter.

Test: qHTS of small molecules that selectively kill Giardia lamblia: Hit Validation in HepG2 cytotox;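 further: compound exposure lasted overnight at 37 deg C; nearly all actives have a fitted effect of over 55% in size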;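 on activity change, negative = cytotoxicity: viability measured as cellular ATP by ATPLite luminescence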
Conditions: cell viability; Potency: HepG2 cytotoxicity; series mostly up to 38.3 µM; activity change, negative = cytotoxicity: at the top concentration
Source text: Giardia lamblia is a human pathogen afflicting impoverished nations, and the most common cause of outbreaks of diarrhea in the United States. Giardia has been classified by the CDC as a category B bioterrorism organism. The favored anti giardiasis drugs in the US are metronidazole or tinidazole, compounds that have undesirable side effects. Moreover, increasing resistance to drug regimes and recurrence are a concern. It is thus clear that alternative drug treatments are needed.
In a collaboration between the University of Maryland, College Park and the NIH Chemical Genomics Center, a bioluminescence Giardia viability assay based on the trophozoites' ATP content was developed. This assay is suitable for high throughput screening, and miniaturized the assay for compound screening in 1536-well plates. The goal of the project is to screen the Molecular Libraries Small Molecule Repository (MLSMR) for compounds that selectively kill Giardia trophozoites. This counterscreen looks at the toxicity of the compounds against the human HepG2 cell line.
NIH Chemical Genomics Center [NCGC]
NIH Molecular Libraries Probe Centers Network [MLPCN]
Assay Submitter (PI): Osnat Herzberg, University of Maryland, College Park, MD.
4 uL of HepG2 cells ae dispensed into white 1536-well plates. They are incubated overnight at 37 deg C and then 23 nL of compounds are transferred to the wells with a pintool. Plates are incubated overnight at 37 deg C. 2 uL of ATPLite is added and the plates are incubated for 15 min at room temperature before they are read on the ViewLux for luminiescence.
On the % scale 0 is the no-effect control and ±100 the full control effect; potency means the concentration at half of the fitted maximal effect.

Row | SMILES | activity change, negative = cytotoxicity | Potency
1 | CC1CC(C)C(=NNC(N)=O)C(C(O)CC2CCC(=O)NC2=O)C1 (stereo not drawn) | 7.19% | 
2 | CCN(CC)C(=O)Cn1cc([N+](=O)[O-])cc1[N+](=O)[O-] | 6.27% | 
3 | CN1C(=O)/C(=C/c2cccc(Cl)c2)Sc2ccc(C(=O)N3CCCC3)cc21 | -2.18% | 
4 | CCOC(=O)c1cc([N+](=O)[O-])sc1NC(=O)CC | 1.07% | 
5 | Cc1cc(N2CCN(C)CC2)nc2ccc(NC(=S)N3CCN(c4cccc(Cl)c4)CC3)cc12 | -14.4% | 
6 | CC(NC(=O)Cn1cc(Br)c([N+](=O)[O-])n1)c1ccccc1 (stereo not drawn) | 19% | 
7 | Cn1nc(-c2cccnc2)nc2c(=O)n(C)c(=O)nc1-2 |  | 3.69 µM (active)
8 | Cc1ccc(NC(=O)CN2C(=O)S/C(=C/c3ccc(O)c([N+](=O)[O-])c3)C2=O)cc1C | -3.32% | 
9 | Cc1oc2c(c1C(=O)N1CCOCC1)C(=O)c1ccccc1C2=O |  | 4.65 µM (active)
10 | O=C(Nc1ccc(N2CCCCC2)cc1)c1ccc([N+](=O)[O-])o1 |  | 13.1 µM (active)
11 | CC1CCCCC1NC(=O)COc1cccnc1[N+](=O)[O-] (stereo not drawn) | 1.19% | 
12 | COc1ccc(NC(=O)c2ccc([N+](=O)[O-])cc2[N+](=O)[O-])c(OC)c1 | 4.09% | 
13 | N#Cc1c(Nc2ccccc2)[n+]([O-])c2ccc(Cl)cc2[n+]1[O-] |  | 3.29 µM (active)
14 | Cc1c(Br)c([N+](=O)[O-])nn1C(C)C(=O)Nc1ccc2c(c1)OCO2 (stereo not drawn) | -1.69% | 
15 | O=C(N/N=C/c1ccc([N+](=O)[O-])o1)c1cc(-c2ccc(-c3ccccc3)cc2)nc2ccccc12 |  | 2.61 µM (active)
16 | O=[N+]([O-])c1nn(-c2ccccc2)n(O)c1=NCCc1ccccc1 | 18.6% | 
17 | COc1ccccc1C(=O)NC(=O)OCCn1c(C)cnc1[N+](=O)[O-] | 13.5% | 
18 | O=C(c1ccc([N+](=O)[O-])o1)N1CCOCC1 | -15.8% | 
19 | CCCC(=O)N1CCN(c2ccc(NC(=O)c3ccc([N+](=O)[O-])o3)cc2)CC1 |  | 3.29 µM (active)
20 | CCn1cc(-c2cc(C(=O)O)c3ccccc3n2)cn1 |  | 2.07 µM (active)
21 | CCOC(=O)C1=C(C)NC(=O)NC1c1ccc([N+](=O)[O-])o1 (stereo not drawn) | 8.82% | 
22 | NCCCn1c(C(=O)c2ccc(Cl)cc2)c2ccc(C(F)(F)F)cc2[n+]1[O-] | 0.602% | 
23 | CCOC(=O)c1nc(C(=O)NCc2ccc(C)cc2)nc2ccccc12 | 18.3% | 
24 | CN(C)C(=O)COC(=O)c1cccc(S(=O)(=O)N2CC3(C)CC2CC(C)(C)C3)c1 (stereo not drawn) | 6.3% | 
25 | CN(C(=O)CSc1nc2ccccc2c(=O)n1-c1ccc(F)cc1)C1CCS(=O)(=O)C1 (stereo not drawn) | 0.691% | 

Row | SMILES | activity change, negative = cytotoxicity | Potency
26 | OC(COc1cccc2ccccc12)CN1CCN(c2ccc(Cl)cc2)CC1 (stereo not drawn) | -21.8% | 
27 | COc1ccc2nc(COC(=O)c3cccc([N+](=O)[O-])c3)c(C(C)=O)[n+]([O-])c2c1 | 27.3% | 
28 | Cc1ccc(C2=NCCn3c2c2ccccc2[n+]3[O-])cc1 | 15.1% | 
29 | O=C(NC(=S)Nc1ccc(CN2CCOCC2)cc1)c1ccc([N+](=O)[O-])cc1Cl | 8.14% | 
30 | COc1cc2nc(N3CCN(C)CC3)nc(NC(C)C)c2cc1OC | -19.6% | 
31 | O=C1CC(c2ccc(F)cc2)CC2=C1C(c1ccc([N+](=O)[O-])o1)Nc1ccccc1N2 (stereo not drawn) | 0.0723% | 
32 | COc1ccc(C(=O)NC2CCN(S(=O)(=O)c3ccc(F)cc3)CC2)cc1 | 12.2% | 
33 | CC1(C)Oc2cc3oc(-c4cc(O)cc(O)c4)cc3cc2CC1O (stereo not drawn) |  | 5.85 µM (active)
34 | O=[N+]([O-])c1nn(-c2ccc3c(c2)OCCO3)n(O)c1=NCCC1=CCCCC1 | 1.64% | 
35 | COc1ccc(-n2nc([N+](=O)[O-])c(=NC3CCN(Cc4ccccc4)CC3)n2O)cc1 | 19.3% | 
36 | COc1cccc([C@@H]2CC=C(C(=O)O)[C@H](c3cccc(Cl)c3)N2S(=O)(=O)c2ccc(C)cc2)c1 | 1.31% | 
37 | Cc1ccc(-c2[nH][nH]c(=O)c(=O)c2N=Nc2ccccc2)cc1 | 2.65% | 
38 | N#C/C(=C\c1ccc(O)c([N+](=O)[O-])c1)C(=O)NCc1ccccc1 | 14.5% | 
39 | COc1cc(/C=C/c2ccc3cccc(OC)c3n2)c(OC(C)=O)c([N+](=O)[O-])c1 | -5.84% | 
40 | Cc1cnc([N+](=O)[O-])n1CCOC(=O)NC(=O)c1ccccc1 | 17.1% | 
41 | O=C(COc1cccnc1[N+](=O)[O-])Nc1ccc2c(c1)OCO2 | 2.74% | 
42 | Cc1ccc(OCC(=O)Nc2nc(C)c(Cl)cc2Cl)c([N+](=O)[O-])n1 | 18.2% | 
43 | CCOc1ccc(-c2c(C(=O)N/N=C/c3ccc(C)s3)nnn2-c2nonc2N)cc1 | 11% | 
44 | CCOC(=O)CSc1ccc(C(=O)NCCCN2CCOCC2)cc1[N+](=O)[O-] | 1.58% | 
45 | CC(=O)Nc1ccc(NC(=O)c2c([N+](=O)[O-])cnn2C)cc1 | 13% | 
46 | Cc1cc(C)cc(N=c2c([N+](=O)[O-])nn(-c3ccc(Cl)cc3)n2O)c1 | 14.2% | 
47 | Cc1ccc(CNC(=O)CSc2ccsc2[N+](=O)[O-])cc1 | 11.7% | 
48 | O=C(/C=C/c1ccc(O)c([N+](=O)[O-])c1)c1ccc2ccccc2c1 | -18.5% | 
49 | Cn1c([N+](=O)[O-])cnc1N1CCN(c2nncs2)C1=O | -11.6% | 
50 | O=[N+]([O-])c1nn(-c2ccccc2)[n+]([O-])c1N1CCN(c2ccccc2)CC1 | 20.5% | 

Row | SMILES | activity change, negative = cytotoxicity | Potency
51 | COc1cc2nc(N3CCCCC3)nc(NC3CCN(Cc4ccccc4)CC3)c2cc1OC |  | 2.93 µM (active)
52 | CC12CN3CC(C)(CN(C1)C3c1ccc([N+](=O)[O-])o1)C2 (stereo not drawn) | 23.5% | 
53 | O=C(Cc1ccccc1)Nc1nnc(-c2cccs2)s1 | -2.94% | 
54 | CN1C(=O)/C(=C/c2ccc(O)c([N+](=O)[O-])c2)NC1=S | 15.3% | 
55 | O=C1NC(=O)/C(=C\c2ccc(Oc3ccc([N+](=O)[O-])cn3)cc2)S1 | -15.5% | 
56 | CC(=O)c1c(C)n([O-])c2ccccc2[n+]1=O | 10.7% | 
57 | O=C(Nc1ccc(F)cc1)C1CCN(C(=O)c2ccc([N+](=O)[O-])cc2)CC1 | -6.84% | 
58 | O=C(CSc1nnc(NC(=O)c2ccccc2)s1)NCc1ccco1 |  | 2.07 µM (active)
59 | O=C(Cc1ccc(Cl)cc1)Nc1ncc([N+](=O)[O-])s1 | -20.5% | 
60 | CCCCC(=O)Nc1ncc([N+](=O)[O-])s1 | 5.49% | 
61 | O=C(c1ccc([N+](=O)[O-])o1)N1CCc2ccccc2C1 | 5.56% | 
62 | Cc1cccc(-n2nc([N+](=O)[O-])c(=NCc3cccnc3)n2O)c1 | 1.38% | 
63 | COC(=O)[C@@]1(Cc2ccc(OC)cc2)[C@H]2c3cc(C(=O)N4CCCC4)n(CCn4cc([N+](=O)[O-])nc4C)c3C[C@H]2CN1C(=O)c1ccccc1 | 3.15% | 
64 | CCc1ccc(-c2nc3c(=O)n(C)c(=O)nc-3n(CC)n2)cc1 |  | 1.85 µM (active)
65 | CC(=O)Nc1nc(-c2cc([N+](=O)[O-])cs2)cs1 | 1.82% | 
66 | COc1ccc(CC(NC(C)=O)C(=O)NC2CCN(c3ncccc3[N+](=O)[O-])CC2)cc1 (stereo not drawn) | 2.55% | 
67 | COc1ccccc1CNC(=O)CSc1ccsc1[N+](=O)[O-] | 10.1% | 
68 | COC(=O)c1ccc2cc(OC)cc([N+](=O)[O-])c2n1 | 11.5% | 
69 | O=C(NCC1CCCO1)c1ccc([N+](=O)[O-])o1 (stereo not drawn) | -15.5% | 
70 | CCOc1ccc(-c2cc(C(=O)N3CCN(c4ccccn4)CC3)c3ccccc3n2)cc1 |  | 1.65 µM (active) and 414 nM (active)
71 | CCCSc1ccc2nc(NC(=O)OC)[nH]c2c1 | 4.95% | 
72 | CC1CCN(c2ccc(-c3ccc(NC(=O)C(F)(F)F)cc3)nn2)CC1 |  | 4.14 µM (active)
73 | CC1(C)CC2CC(C)(CN2S(=O)(=O)c2cccc(C(=O)O)c2)C1 (stereo not drawn) | -6.79% | 
74 | Cc1ccc(S(=O)(=O)N2[C@@H](c3cccc(Cl)c3)C(C(=O)O)=CC[C@H]2c2cccc(Cl)c2)cc1 | 6.73% | 
75 | NC(=O)C1CCN(c2ncccc2[N+](=O)[O-])CC1 | 0.515% | 

Row | SMILES | activity change, negative = cytotoxicity | Potency
76 | CC(=O)c1c(COC(=O)c2ccccc2Cl)nc2ccccc2[n+]1[O-] | 21.4% | 
77 | CC(C)(C)n1nc(-c2ccc(Cl)cc2)c2c(N)ncnc21 | 5.62% | 
78 | [O-][n+]1c2ccccc2c2n1CCN=C2c1ccc(Cl)cc1 | 1.04% | 
79 | O=Nc1c2ccc[nH]c-2c2ccc([N+](=O)[O-])cc12 | 10.8% | 
80 | COc1ccc2oc(=Nc3ccccc3)c(-c3nc4ccccc4[nH]3)cc2c1 |  | 7.36 µM (active)
81 | O=C(Nc1ccc(N2CCN(C(=O)c3ccccc3)CC2)cc1)c1ccc([N+](=O)[O-])o1 |  | 4.65 µM (active)
82 | O=C(COc1cccnc1[N+](=O)[O-])Nc1cc(Cl)ccc1Cl | 20% | 
83 | C[C@@H]1CN([C@@H](C)CO)C(=O)c2cccc(NS(=O)(=O)c3cccs3)c2O[C@H]1CN(C)Cc1ccc(C(F)(F)F)cc1 | 7.74% | 
84 | COc1ccc(NC(=O)c2ccco2)c(NC(=O)c2ccc([N+](=O)[O-])cc2)c1 | 2.61% | 
85 | CCCCCN=Cc1c(C)[nH]n(-c2nc3ccccc3s2)c1=O |  | 0.329 µM (active)
86 | O=C1NCCN1c1ncc([N+](=O)[O-])s1 | 13% | 
87 | Cc1ccn(-c2ccc(NC(=O)c3cccs3)cc2)n1 |  | 9.27 µM (active)
88 | COc1ccc(NC(C)C(=O)N/N=C/c2ccc([N+](=O)[O-])s2)cc1 (stereo not drawn) | -17.2% | 
89 | O=C(N/N=C/c1ccc([N+](=O)[O-])s1)C(O)c1ccccc1 (stereo not drawn) |  | 13.1 µM (active)
90 | CCOC(=O)C1=C(C)NC2=C(C(=O)c3ccccc32)C1c1ccc([N+](=O)[O-])o1 (stereo not drawn) | -1.83% | 
91 | O=C(/C=C/c1cccnc1)/C=C/c1cccnc1 |  | 3.69 µM (active)
92 | COc1ccc(S(=O)(=O)N2CCN(C(=O)c3ccc([N+](=O)[O-])o3)CC2)cc1 | 1.33% | 
93 | Cc1ncc([N+](=O)[O-])n1CCOC(=O)NC(Nc1ccc(F)cc1)C(Cl)(Cl)Cl (stereo not drawn) | -6.6% | 
94 | COc1ccc2nc(C)cc(N/N=C/c3ccc(F)cc3)c2c1 |  | 2.33 µM (active)
95 | O=C1c2cc(F)ccc2-n2c1nc1ccccc1c2=O |  | 5.21 µM (active)
96 | COc1ccccc1-n1cc2c([N+](=O)[O-])cc([N+](=O)[O-])cc2n1 | 11.2% | 
97 | CC(=O)NC(Cc1cccc(C)c1)C(=O)NC1CCN(c2ncccc2[N+](=O)[O-])CC1 (stereo not drawn) | 1.07% | 
98 | O=C(Nc1ccccc1N1CCOCC1)c1ccc([N+](=O)[O-])o1 | 20.1% | 
